Assay outcomes as filed in PubChem.
Most compounds without a hit are left out; they make up all but 19% or so of the library.
DT40 TDP1 CPT: DT40-hTDP1 cell growth loss with CPT | chicken DT40 Tdp1-/-;hTDP1 cells + 20 nM CPT, ATP luminescence, 48 h | Potency, µM (doses to about 46.2 µM), hits mostly inhibitors | actives 12% (n = 420,000) | AID 686979; also: nearly all actives have a fitted effect of over 55% in size
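Cell growth measured by CellTiter-Glo luminescence after a minimum 48 h, 37 C compound exposure with 20 nM CPT in Tdp1-knockout DT40 cells stably expressing hTDP1, seeded 400/well; qHTS titration format.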
TDP1 cell noCPT: qHTS for Inhibitors of human tyrosyl-DNA phosphodiesterase 1 (TDP1): qHTS in cells in absence of CPT; AID 686978, 2013; actives 15% (n = 420,000); Potency, µM (titrated, usually from 46.2 µM), most hits filed as inhibitors; DT40 Tdp1-/- hTDP1 cells, no CPT, ATP luminescence, 48 h; also: nearly all actives have a fitted effect of over 55% in size
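Luminescent ATP content (CellTiter-Glo) served as the growth readout. Knockout chicken DT40 cells expressing human TDP1 were exposed to compounds without camptothecin for a minimum 48 hr at 37 °C.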
IL-1B inflam inh: blocks inflammasome-driven IL-1 beta release | actives 4.7% (n = 360,000) | activity change, % at 57.5 µM | THP-1 LPS/ATP IL-1B secretion, AlphaLISA, 16 h; stronger effect = lower value | AID 743279; in the data active = activity change below about -50%; inconclusive = mostly about -30% to -49%
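THP-1 cells pretreated 1 hr with compounds (up to 57.5 uM final), then stimulated with LPS (250 ng/mL final) plus ATP (1.25 mM final); secreted IL-1B measured by AlphaLISA after 16 hr, decreased signal indicating inhibition.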
HT1080NT lethal: kills 2HG-producing HT-1080-NT fibrosarcoma cells; HT-1080-NT fibrosarcoma viability, CellTiter-Glo ATP luminescence, 48 h; Potency, µM (top dose mostly 46.1 µM), usual class: cytotoxic; actives 1.6% (n = 360,000);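 also: NT is the 2HG producing partner of a matched IDH1 knockdown line; nearly all actives have a fitted effect of over 55% in size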
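Viability by CellTiter-Glo luminescence after 48 h compound exposure at 37C of HT-1080-NT cells (750/well, RPMI, 5% FBS). % activity scaled between DMSO wells and medium-only wells, then curve-fitted and categorized by curve class.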
HT1080 IDH1KD tx: HT-1080 IDH1 knockdown cell toxicity (counter line) | HT-1080 IDH1 knockdown viability, ATP luminescence, 48 h | Potency, µM (top dose mostly 46.1 µM), most hits filed as cytotoxic | actives 2% (n = 360,000) | AID 686971
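Using the IDH1-knockdown HT-1080 line run in the same batch and compound series as the NT line, viability after 48 h at 37 °C was determined by CellTiter-Glo luminescence and expressed as % activity.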
Of the large screens only hits and unclear results are named; the others gave an inactive call. Unless noted, calls follow the shape of the dose curve; as a rule, active = well fitted curve in the direction sought with a large enough effect; inconclusive = small, poorly fitted or top-dose-only effect, or another doubt; inactive = no such curve, though single readings can be large; an effect the other way counts as inactive or inconclusive.

CCN(CCCNC(=O)c1nn(-c2ccc(OC)cc2)c(=O)c2c1c1ccccc1n2C)c1ccccc1	none (no result: IL-1B inflam inh, HT1080NT lethal, HT1080 IDH1KD tx)
COc1ccc2c(C)c(CCC(=O)NCCc3ccc(OC)c(OC)c3)c(=O)oc2c1	DT40 TDP1 CPT 13µM, TDP1 cell noCPT inconclusive (no result: IL-1B inflam inh, HT1080NT lethal, HT1080 IDH1KD tx)
O=C(COC(=O)c1c2c(nc3ccccc13)/C(=C\c1ccco1)CC2)NC1CCCC1	DT40 TDP1 CPT 16µM, TDP1 cell noCPT 23µM
CN(Cc1ccccc1F)C(=O)CN1c2cccc3cccc(c23)S1(=O)=O	DT40 TDP1 CPT inconclusive, TDP1 cell noCPT inconclusive
Cc1cccc(CNC(=O)Cn2nc(C)c3nn(-c4ccc(Cl)cc4)c(C)c3c2=O)c1	DT40 TDP1 CPT 21µM, TDP1 cell noCPT 18µM (no result: IL-1B inflam inh, HT1080NT lethal, HT1080 IDH1KD tx)
CN(C)C=NC(=O)c1cc2c(n(-c3ccccc3)c1=O)CC(C)(C)CC2=O	none (no result: IL-1B inflam inh, HT1080NT lethal, HT1080 IDH1KD tx)
Cc1cc(O)c(C(c2ccccc2)N2CCN(c3ccccc3)CC2)c(=O)n1Cc1ccco1 (centres undefined)	DT40 TDP1 CPT inconclusive (no result: IL-1B inflam inh, HT1080NT lethal, HT1080 IDH1KD tx)
CCC(C)Sc1ccc([C@H]2N[C@@](Cc3ccccc3)(C(=O)OC)[C@H]3C(=O)N(CC)C(=O)[C@@H]23)cc1 (some centres undefined)	DT40 TDP1 CPT inconclusive, TDP1 cell noCPT 20.6µM
Cc1sc(NC(=O)c2sc3nc4c(C)cccc4cc3c2N)c(C#N)c1C	DT40 TDP1 CPT inconclusive, TDP1 cell noCPT 15µM, HT1080 IDH1KD tx inconclusive
NCCCC[C@@H]1NC(=O)[C@H](CCC(=O)O)NC(=O)c2cc([N+](=O)[O-])cc(I)c2OCC[C@@H](C(N)=O)NC1=O	none
Cc1ccc(-c2cc(C(F)(F)F)n3nc(C(=O)N4CCN5CCCC5C4)cc3n2)cc1 (centres undefined)	DT40 TDP1 CPT inconclusive, TDP1 cell noCPT inconclusive, IL-1B inflam inh -62, HT1080NT lethal inconclusive, HT1080 IDH1KD tx inconclusive
Cc1ccc2[nH]cc(C(c3ccccc3)c3ccc(C)s3)c2c1 (centres undefined)	DT40 TDP1 CPT inconclusive, TDP1 cell noCPT 18.4µM (no result: IL-1B inflam inh, HT1080NT lethal, HT1080 IDH1KD tx)
CC(=O)C1=C(O)C(=O)N(Cc2ccccc2)C1c1cccc([N+](=O)[O-])c1 (centres undefined)	none
CCCSc1ccc([C@@H]2[C@@H]3C(=O)N(C)C(=O)[C@@H]3[C@]3(C(=O)OC)CCCCN23)cc1OC	DT40 TDP1 CPT inconclusive, TDP1 cell noCPT 23.1µM
CN(C)/C=N/c1nc2nccc(-c3ccccn3)n2n1	none
CCOC(=O)c1c(CN2CCN(CCO)CC2)n(-c2ccccc2)c2cc(Br)c(O)cc12	DT40 TDP1 CPT inconclusive, TDP1 cell noCPT 18µM, IL-1B inflam inh -81, HT1080NT lethal inconclusive, HT1080 IDH1KD tx 23µM
O=C1C=C(N2CCOCC2)c2ccccc2C1=O	DT40 TDP1 CPT 2.6µM, TDP1 cell noCPT 2.3µM, IL-1B inflam inh -103, HT1080NT lethal 6.5µM, HT1080 IDH1KD tx 4.6µM
COc1ccc(-c2sc(NC(=O)c3ccc(C)cc3)nc2-c2ccc([N+](=O)[O-])cc2)cc1	DT40 TDP1 CPT 23µM, TDP1 cell noCPT inconclusive
CC(=O)N1C(=O)C2(C(C#N)=C(N)Oc3cc(C)oc(=O)c32)c2ccccc21 (centres undefined)	none
COc1ccc(NC(=O)C(C)(C)Oc2ccc(Cl)cc2)cn1	none
Cc1ccc(C)c(S(=O)(=O)NCc2ccc(C(=O)N3CCCCC3C)cc2)c1 (centres undefined)	DT40 TDP1 CPT inconclusive, TDP1 cell noCPT 23µM
O=C(Nc1nc(N2C(=O)c3ccccc3C2=O)n(-c2ccccc2)n1)c1ccc(Cl)cc1	none
Cc1ccc(OCc2nc(C#N)c(NCc3ccc4c(c3)OCO4)o2)cc1	DT40 TDP1 CPT inconclusive, TDP1 cell noCPT inconclusive, IL-1B inflam inh -64
CC1(C)CC(=O)c2cc(-c3nc(-c4ccc(F)cc4)cs3)c(=O)[nH]c2C1	none (no result: IL-1B inflam inh, HT1080NT lethal, HT1080 IDH1KD tx)
CCN(CC)CCNC(=O)C(=O)NCC1OCCN1S(=O)(=O)c1ccc2c(c1)OCCO2 (centres undefined)	HT1080 IDH1KD tx inconclusive
COc1ccc(C2c3[nH]c4ccc(OC)cc4c3CCN2C(=O)Nc2ccccc2)cc1 (centres undefined)	DT40 TDP1 CPT 23µM, TDP1 cell noCPT inconclusive (no result: IL-1B inflam inh, HT1080NT lethal, HT1080 IDH1KD tx)
CCOC(=O)c1cc(-c2ccc(C)cc2)n(CC(=O)Nc2ccc(OC)cc2OC)c1C	DT40 TDP1 CPT 23.1µM, TDP1 cell noCPT inconclusive (no result: IL-1B inflam inh, HT1080NT lethal, HT1080 IDH1KD tx)
